# Shown are actives, neighbours in structure and some others; about 18% of the full set was active somewhere.
# HepG2 viability: counter-screen for TGF-b inhibitors: cytotoxicity in HepG2 cells; HepG2 CAGA-GFP viability, ATP luminescence, 18 h; Potency, µM (top dose mostly 46.1 µM), for inactives: top-dose activity change, negative = cytotoxicity, actives largely listed as cytotoxic; actives 0.76% (n = 410,000); further: potency means the concentration at half of the fitted maximal effect
#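 CellTiter-Glo luminescence gave cytotoxicity after 18 hours at 37 degrees C. The cells were HepG2 CAGA-GFP in 1% FBS DMEM, stimulated with 500 pg/mL TGF-beta after compound addition. %Activity was normalised to no-cell wells (complete cell-killing) and DMSO (no toxicity), and curves were fitted and classified.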
# DT40 TDP1 CPT: growth inhibition of DT40 Tdp1-/-;hTDP1 cells with camptothecin (screen for TDP1 inhibitors) | Potency, µM (series often up to 46.2 µM), without a hit: at the top dose activity change, negative = growth inhibition, hits mostly inhibitors | chicken DT40 Tdp1-/-;hTDP1 cells + 20 nM CPT, ATP luminescence, 48 h | actives 12% (n = 420,000); further: potency means the concentration at half of the fitted maximal effect; on the % scale 0 is the no-effect control and ±100 the full control effect; nearly all actives have a fitted effect of over 55% in size
#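 Chicken DT40 Tdp1-/- cells complemented with human TDP1, 400 cells/well, exposed to compounds plus 20 nM camptothecin for at least 48 h at 37 C; viability read as ATP content by CellTiter-Glo luminescence.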
# TGFb SMAD3 inh: TGF-b pathway inhibition | HepG2 CAGA-GFP TGF-b/SMAD3 reporter, GFP fluorescence, 18 h; TGF-beta stimulated, 500 pg/mL final | AID 588855 | Potency, µM (titrated, usually from 46.1 µM), for the others: top-dose activity, negative = inhibition, usual class: inhibitors | actives 1.2% (n = 410,000); further: potency means the concentration at half of the fitted maximal effect; on the % scale 0 is the no-effect control and ±100 the full control effect; nearly all actives have a fitted effect of over 65% in size
#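 Inhibition of TGF-beta-driven CAGA-GFP reporter expression in HEPG2 cells is measured by cellular GFP fluorescence after 18 h stimulation with 500 pg/mL recombinant TGF-beta in 1% FBS medium at 37 degrees C.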
# DT40 TDP1 no CPT: qHTS for Inhibitors of human tyrosyl-DNA phosphodiesterase 1 (TDP1): qHTS in cells in absence of CPT. DT40 Tdp1-/- hTDP1 cells, no CPT, ATP luminescence, 48 h. Potency, µM (series often up to 46.2 µM), for the others: at the top dose activity change, negative = growth inhibition, actives largely listed as inhibitors. actives 15% (n = 420,000). AID 686978, 2013; further: potency means the concentration at half of the fitted maximal effect; on the % scale 0 is the no-effect control and ±100 the full control effect; nearly all actives have a fitted effect of over 55% in size
#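 DT40 Tdp1-/-;hTDP1 cells, no CPT (DMSO vehicle only), 400 cells/well; compounds pin-transferred; ≥48 hr, 37 °C; CellTiter-Glo 30 min RT dark, luminescence read.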
# TDP1 block: inhibitors of human tyrosyl-DNA phosphodiesterase TDP1; Q9NUW8; recombinant TDP1, AlphaScreen DNA substrate cleavage; Potency, µM (series often up to 130 µM), for inactives: at the top dose activity change, negative = inhibition, hits mostly inhibitors; actives 0.28% (n = 350,000); AID 485290; further: potency means the concentration at half of the fitted maximal effect; on the % scale 0 is the no-effect control and ±100 the full control effect; nearly all actives have a fitted effect of over 40% in size
# Target sequence (Q9NUW8 whole entry, looked up): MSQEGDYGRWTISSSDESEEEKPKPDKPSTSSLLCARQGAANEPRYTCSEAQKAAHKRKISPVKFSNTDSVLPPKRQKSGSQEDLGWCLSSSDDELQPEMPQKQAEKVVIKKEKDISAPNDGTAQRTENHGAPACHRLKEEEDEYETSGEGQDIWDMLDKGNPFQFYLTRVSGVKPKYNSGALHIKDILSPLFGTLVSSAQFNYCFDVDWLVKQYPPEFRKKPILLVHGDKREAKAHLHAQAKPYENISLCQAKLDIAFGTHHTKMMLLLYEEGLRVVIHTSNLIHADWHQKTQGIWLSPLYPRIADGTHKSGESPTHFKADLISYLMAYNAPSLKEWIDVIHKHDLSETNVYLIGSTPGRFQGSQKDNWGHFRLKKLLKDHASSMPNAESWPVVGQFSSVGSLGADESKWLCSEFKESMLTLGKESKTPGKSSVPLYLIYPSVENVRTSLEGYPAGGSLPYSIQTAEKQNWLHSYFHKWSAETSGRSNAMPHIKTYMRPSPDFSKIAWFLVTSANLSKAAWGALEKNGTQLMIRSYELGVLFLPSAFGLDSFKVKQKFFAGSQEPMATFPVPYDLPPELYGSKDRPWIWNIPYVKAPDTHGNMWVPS
#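 E. coli-derived human Tdp1, 1 nM final. Cpd preinc 15 min RT; substrate 15 nM final, 5 min RT; AS bead mix 10 ug/ml final, 10 min RT. Signal loss = tyrosine-FITC cleavage. No-enzyme wells = max signal.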
# IL1B secr inh: blocks inflammasome-driven IL-1 beta release | activity change, % at 57.5 µM | THP-1 LPS/ATP IL-1B secretion, AlphaLISA, 16 h; hits give low values | actives 4.7% (n = 360,000); in the data active means activity change below about -50%; inconclusive means mostly about -30% to -49%; further: on the % scale 0 is the no-effect control and ±100 the full control effect
#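 THP-1 cells pretreated 1 hr with compounds (up to 57.5 uM final), then stimulated with LPS (250 ng/mL final) plus ATP (1.25 mM final); secreted IL-1B measured by AlphaLISA after 16 hr, decreased signal indicating inhibition.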
# Starred values were filed as active, the others as inactive; ? = inconclusive; . = no result shown. Unless noted, the call rests on the fitted dose curve; in most records, active means well fitted curve in the direction sought with a large enough effect; inconclusive means small, poorly fitted or top-dose-only effect, or another doubt; inactive means no such curve, though single readings can be large; an effect the other way counts as inactive or inconclusive.
SMILES,HepG2 viability,DT40 TDP1 CPT,TGFb SMAD3 inh,DT40 TDP1 no CPT,TDP1 block,IL1B secr inh
CC(=O)Nc1ccc2c(=O)n(-c3ccccc3)sc2c1,-78.4%,2.59µM*,?,3.26µM*,.,-104.2*
CC(CCc1ccccc1)NC(=O)COC(=O)c1ccc(NC(=O)CC#N)cc1 (stereo not given),-35.4%,0.9%,?,-7.0%,.,11.4
Cc1ccc(CNC(=O)Cc2csc3ccccc23)cc1,-17.5%,-0.7%,0.2%,-12.9%,5.1%,.
O=S1(=O)CCOCCCN1Cc1ccc(Cl)cc1,1.0%,5.2%,-5.5%,?,.,12.9
CCc1ccccc1NC(=O)c1nnn(CC(=O)Nc2c(C)cc(C)cc2C)c1N,-6.4%,11.8%,-9.8%,-13.2%,2.3%,.
CCOC(=O)C(=Cc1cc(=O)c(OC)co1)C(=O)OCC,14.1µM*,1.3µM*,7.08µM*,0.731µM*,-10.1%,-97.0*
O=C(Nc1ccc(F)cc1F)N1CCN(c2ccc(Cl)c(Cl)c2)CC1,-38.6%,6.51µM*,?,4.61µM*,6.1%,.
Cc1cc2c(cc1C)-n1nnnc1C(N1CCCNCC1)C(=O)N2 (stereo not given),.,?,.,-17.4%,.,21.3
CC(C)(C)c1ccc(OCCCn2ccnc2)cc1,-17.5%,-2.5%,-16.4%,?,2.7%,-68.3*
C(=Nc1cnc2ccccc2c1)c1cccnc1,9.2%,17.4%,-8.2%,4.8%,.,.
CCN(CC)c1ccc(C2NC(=O)c3ccccc3N2)cc1 (stereo not given),-18.5%,7.31µM*,0.0%,13µM*,.,38.7
Cc1cccc(CN2C(=O)N/C(=C/c3ccc(C)s3)C2=O)c1,-1.9%,20.6µM*,62.4%,16.4µM*,2.0%,0.1
NCCCC[C@H](NC(=O)CNC(=O)[C@@H]1CCCN1C(=O)[C@H](Cc1ccc(O)cc1)NC(=O)CN)C(=O)N[C@@H](Cc1ccccc1)C(=O)O,.,.,.,.,6.9%,.
C/C(N)=C(/C#N)C(=O)COC(=O)c1cc(-c2ccc(Br)cc2)nc2ccccc12,-11.6%,14.6µM*,?,9.2µM*,2.8%,?
O=C(Nc1nc2ccccc2[nH]1)C1CCCC1,-36.2%,-3.7%,-21.3%,-19.4%,?,?
COC(=O)c1c(C)[nH]c(C(=O)/C=C/c2cccc(Cl)c2)c1C,0.3%,?,10.8%,?,-1.4%,-64.5*
Cc1ccc(C(=O)CC2(O)C(=O)N(CCc3ccccc3)c3ccc(Cl)cc32)cc1 (stereo not given),11.2µM*,20.6µM*,17.8µM*,23.1µM*,.,.
C(=N\Nc1nc2ccccc2[nH]1)/c1c[nH]c2ccccc12,1.7%,?,?,16.4µM*,8.2%,-95.1*
COC(=O)[C@]1(Cc2ccccc2)N[C@H](CN(C)S(=O)(=O)c2ccc(-c3ccccc3)cc2)[C@@H]2C(=O)N(Cc3ccccc3)C(=O)[C@@H]21,-19.9%,0.8%,-8.6%,-10.2%,1.5%,-19.7
O=C1CC(N(CCc2ccccc2)C(=S)Nc2cc(Cl)ccc2Cl)C(=O)N1c1c(Cl)cccc1Cl (stereo not given),6.4%,16.4µM*,-11.2%,10.3µM*,3.8%,-6.1
CCN(CC)c1ccc(/C=C2\SC(=O)N(C(C)C)C2=O)o1,-111.0%,0.92µM*,49.5%,2.06µM*,?,-98.8*
O=C(NCc1ccc(F)cc1)c1cc(C2CCCN(C(=O)c3ccc4ccccc4c3)C2)on1 (stereo not given),-20.1%,16.4µM*,-7.7%,16.4µM*,.,-17.0
Cc1ccc(NC(=O)Cn2cnc([N+](=O)[O-])c2)cc1C,-4.8%,5.1%,-1.9%,-5.4%,.,2.6
COc1ccc(/C=C2\SC(N)=NC2=O)cc1,-4.3%,?,22.2%,?,0.6%,-6.3
